# The list is not random: actives were taken first. Their share in the collection is about 1.6%.
# HTT ATP protect = cytoprotection in Huntington HTT-Q103 PC12 cell model | PC12 HTT-Q103 induced, cytoprotection, ATP luminescence, 40 h | 230,000 compounds, 0.14% hits | Potency, µM (highest dose often 56.4 µM), for inactives: cytoprotection (ATP increase), usual class: activators; further: potency means the concentration at half of the fitted maximal effect; % of control where 0% means no effect; nearly all actives have a fitted effect of over 45% in size
#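 Quantitative HTS on tebufenozide-induced (100 nM) PC12 cells expressing HTTQ103 exon 1–GFP; compounds tested as a concentration series; survival measured via cellular ATP.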
# IMPase inh = cell-permeable inhibitors of inositol monophosphatase (IMPase); P97697; CHO-M1 cells, IP1 accumulation, HTRF TR-FRET ratio; inhibition (IP1 accumulation), % at 46.1 µM; 120,000 tested, under 10 active; AID 901; active means well fitted curve in the direction sought with a large enough effect in the signal ratio, not every such curve was filed as active; inconclusive means small, poorly fitted or top-dose-only effect, or a change in a side signal; inactive means no such curve, though single readings can be large or run the other way; the % refers to the signal ratio;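 further: cells stimulated with carbachol in lithium chloride buffer; plate controls were DMSO basal wells for no effect and reference inhibitor wells for full effect; higher means more IMPase inhibition seen as more IP1 and lower FRET ratio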
# Target sequence (P97697 whole entry, looked up): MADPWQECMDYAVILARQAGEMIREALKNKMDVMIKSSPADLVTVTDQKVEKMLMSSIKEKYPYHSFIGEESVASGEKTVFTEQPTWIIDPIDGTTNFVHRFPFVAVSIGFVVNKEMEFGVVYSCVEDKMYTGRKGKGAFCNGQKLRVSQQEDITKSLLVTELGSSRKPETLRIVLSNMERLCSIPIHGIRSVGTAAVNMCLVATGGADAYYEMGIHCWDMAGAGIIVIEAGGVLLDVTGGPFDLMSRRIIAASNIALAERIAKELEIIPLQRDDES
#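 In this qHTS, compounds (final up to 46 uM) act on CHO-M1 cells that are then activated through the M1 receptor with carbachol, in pH 7.4 buffer containing 50 mM LiCl, for 30 min. IP1 accumulation is quantified by the IP-One immunoassay.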
# IMPase Li cell = cell-permeable IMPase inhibitors with lithium potentiation; CHO-M1 cells, IP1 TR-FRET (IP-One), carbachol + lithium; Potency, µM (top dose mostly 59.4 µM), without a hit: top-dose activity, negative = IMPase inhibition, actives largely listed as inhibitors; 210,000 compounds, 0.35% hits;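 further: IP1 builds up when IMPase is blocked and the TR-FRET signal falls; potency means the concentration at half of the fitted maximal effect; plate controls were basal vehicle for no effect and high inhibitor control for full effect; nearly all actives have a fitted effect of over 50% in size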
#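 IP1 accumulation measured by competitive TR-FRET in lysed CHO-M1 cells after 30 min compound exposure at 37C, with a small lithium addition to potentiate weak responses. Hill-equation AC50 from ratio and donor-channel data.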
# Lamin A splicing = changes lamin A minigene splicing in HeLa cells. HeLa LMNA splicing GFP/RFP minigene ratio, 48 h. Potency, µM (highest dose often 46.1 µM), for inactives: top-dose ratio change, negative = inhibition, hits mostly inhibitors. 200,000 compounds, 0.01% hits; active means well fitted inhibition curve with a large enough effect in the signal ratio, with a control signal flat, not every such curve was filed as active; inconclusive means small, poorly fitted or top-dose-only effect, or effect the other way, or a change in a side signal; the % refers to the signal ratio; further: potency means the concentration at half of the fitted maximal effect; on the % scale 0 is the no-effect control and ±100 the full control effect
#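 S3 HeLa cells stably expressing lamin A-EGFP splicing minigene plus DsRed2, 600 cells/well, 48 h compound exposure at 37C. Laser-scanning cytometry; analysed as GFP (500-530 nm)/RFP (575-640 nm) total intensity ratio; 0.5% DMSO vehicle.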
# HTT aggregate = inhibitors of mutant huntingtin aggregate formation in PC12 cells; PC12 HttQ103-GFP aggregates, Acumen cytometry, 40 h; Potency, µM (doses to about 46.1 µM), without a hit: at the highest dose activity change, negative = inhibition, hits mostly inhibitors; 220,000 compounds, 1.1% hits; AID 1688; further: potency means the concentration at half of the fitted maximal effect; on the % scale 0 is the no-effect control and ±100 the full control effect; nearly all actives have a fitted effect of over 60% in size
#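 PC12 cells stably carrying ecdysone-inducible HTT exon 1 Q103–GFP were induced with tebufenozide (100 nM final) and treated with library compounds in titration. GFP aggregates in lysates were counted by laser scanning cytometry.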
# NPSR antag = blocks cAMP signaling of the human neuropeptide S receptor; Q6W5P4; CHO-NPSR cells, cAMP TR-FRET, antagonist mode; Potency, µM (top dose mostly 38.3 µM), without a hit: at the top dose activity change, negative = inhibition, most hits filed as inhibitors; 220,000 compounds, 1% hits; further: potency means the concentration at half of the fitted maximal effect; on the % scale 0 is the no-effect control and ±100 the full control effect; nearly all actives have a fitted effect of over 50% in size
# Target sequence (Q6W5P4 whole entry, looked up): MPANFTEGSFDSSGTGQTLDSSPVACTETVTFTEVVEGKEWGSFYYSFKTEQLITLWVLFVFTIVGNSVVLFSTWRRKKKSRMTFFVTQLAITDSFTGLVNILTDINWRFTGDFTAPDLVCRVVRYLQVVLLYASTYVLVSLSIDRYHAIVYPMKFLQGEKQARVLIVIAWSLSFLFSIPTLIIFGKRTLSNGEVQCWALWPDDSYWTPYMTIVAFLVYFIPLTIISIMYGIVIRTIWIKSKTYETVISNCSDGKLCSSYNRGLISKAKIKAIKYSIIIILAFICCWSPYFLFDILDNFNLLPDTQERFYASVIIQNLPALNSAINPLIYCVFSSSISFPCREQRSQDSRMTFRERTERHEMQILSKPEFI
# An asterisk follows results filed as active; ? = inconclusive; / = no result given; ! = a repeat was not active; [ ] = dose if it differs, or a comment. Unless noted, the call rests on the fitted dose curve; in most records, active means well fitted curve in the direction sought with a large enough effect; inconclusive means small, poorly fitted or top-dose-only effect, or another doubt; inactive means no such curve, though single readings can be large; an effect the other way counts as inactive or inconclusive.
SMILES,HTT ATP protect,IMPase inh,IMPase Li cell,Lamin A splicing,HTT aggregate,NPSR antag
Cc1cc(C(F)(F)F)c2c(N)c(C(=O)Nc3cc(C)on3)sc2n1,-6%[10 µM],-10,11µM*,4%,-6%,?
CCN(c1ccc(OC)cc1)c1ncnc2nc[nH]c12,-30%[10 µM],1,28%[38.3 µM],-11%,5.6µM*,12%[46.1 µM]
Cc1ccc(-c2nc(Nc3ccc(N4CCOCC4)cc3)c3ccccc3n2)cc1,9%[10 µM],/,/,/,-9%[9.22 µM],13µM*
Nc1nc(Nc2ccccc2)sc1C(=O)c1ccccc1,?,/,/,/,16%[9.22 µM],-43%
CCCCCCCCCCCCCCCCCC(=O)O[C@H](CC(=O)O)C[N+](C)(C)C,6%[1.9 µM],13,/,/,/,/
CCc1nnc(NC(=O)CSc2nnc(CNc3ccc(C)cc3)n2C)s1,9%[10 µM],/,4%,0%[46 µM],4%[9.22 µM],-5%
CC[n+]1c(/C=C2/C=C(C)CC(C)C2)sc2ccccc21 (stereo not given),-11%,/,5%,/,-12%,-29%
Cc1ccc(-n2ncc(Br)c(Br)c2=O)cc1,-97%[10 µM],/,?,/,/,?
Cc1ccc(-c2nc(S(=O)(=O)c3ccc(Cl)cc3)c(N3CCCCC3)o2)cc1,/,-4,/,/,/,/
CCCn1c(-c2nonc2N)nc2ccccc21,3%[10 µM],-4,-7%,-11%,13µM*,2%[46.1 µM]
CCOC(=O)N1CCC(N2CCCC(CO)(Cc3cccc(OC)c3)C2)CC1 (stereo not given),/,/,21%,/,0.0006µM*,11%
Cn1c(-c2c(N)n(CCCc3ccccc3)c3nc4ccccc4nc23)nc2ccccc21,-11%,?,10µM*,-3%,6%,-13%[46.1 µM]
CCOC(=O)c1sc(NC(=O)CSc2nnnn2-c2ccc(C)cc2C)nc1C,-18%,8,10µM*,1%,-6%,-15%[46.1 µM]
CCc1ccc(C2=NN(c3ccc(S(N)(=O)=O)cc3)C(c3ccc(F)cc3)C2)cc1 (stereo not given),4%[10 µM],?,-28%[38.3 µM],?,?,10µM*
CC1CCN(C(=O)c2ccc(S(=O)(=O)Cc3cccc(F)c3)c([N+](=O)[O-])c2)CC1,9%[10 µM],/,2%,-4%,?,4%
CC(C)c1cc(C(N)=O)c(NC(=O)c2cccc(COc3ccc(Cl)cc3)c2)s1,-37%,?,47%[38.3 µM],-13%,-24%,10µM*
CN(C)c1nc(=NCc2ccco2)ss1,-92%[10 µM],/,/,/,0.89µM*,?
CNC(=O)C(Sc1nc(C)nc2c1oc1ccccc12)C(C)=O (stereo not given),-27%,-25,4.5µM*,-12%,9%,-7%[46.1 µM]
O=S(=O)(c1ccc(F)cc1)n1ccc2cccnc21,0%[10 µM],-5,5%,-12%,-3%,0%[46.1 µM]
Cc1cc(C)c(C(=O)Nc2ccc(Br)c(C(F)(F)F)c2)c(C)c1,/,/,16%,?,20µM*,-45%
COc1ccc(NS(=O)(=O)c2ccc(N/N=C/c3ccc(N4CCOCC4)cc3)c([N+](=O)[O-])c2)cc1,/,/,-7%,3%,2µM*,3%
CCC1=C[C@@H]2CN(C1)Cc1c([nH]c3ccccc13)[C@@](C(=O)OC)(c1cc3c(cc1OC)N(C)[C@@H]1[C@@](O)(C(=O)OC)[C@H](OC(C)=O)[C@]4(CC)C=CCN5CC[C@]31[C@@H]54)C2,-98%,/,/,/,5.6µM*,/
CCC(/C=C1\Sc2ccc(OC)cc2N1CCO)=C\c1sc2ccc(OC)cc2[n+]1CCO,12%[10 µM],/,57%,?,?,10µM*
CCNc1ncc2nc(-c3cccs3)c(=O)n(Cc3cccc(OC)c3)c2n1,-25%,/,2µM*,?,/,/
COC(=O)C1OC(=O)C2OC23[C@]2(C)C(O)CC4C(C)(C)C(OC(C)=O)CC(OC(C)=O)[C@@]4(C)C2CC[C@@]13C (stereo not given in full),-30%,/,9%,/,/,/
SMILES,HTT ATP protect,IMPase inh,IMPase Li cell,Lamin A splicing,HTT aggregate,NPSR antag
CCN(c1ccc(NS(=O)(=O)c2cc(Cl)ccc2Cl)cc1)C(C)C,1%[10 µM],/,23%,?,10µM*,-53%
CC1CCC/C=C/C(=O)c2c(O)cc(O)cc2CC(=O)O1 (stereo not given),24%[10 µM],/,/,/,33%[9.22 µM],5µM*
CCCCC[C@H](O)/C=C/C=C/C=C/[C@H](O)C/C=C\CCCC(=O)O,-6%,/,8%,/,/,/
CCCCCCCCCCCCCCCCn1cc[n+](C)c1,-41%[10 µM],/,29%,/,13µM*!,?
Cn1c(=O)oc2cc(S(=O)(=O)N3CCCC(C(=O)N4CC=C(c5ccccc5)CC4)C3)ccc21 (stereo not given),-24%,10,15%[38.3 µM],?,11µM*,-8%[46.1 µM]
Cc1noc(C)c1CSCC(=O)N1CCN(c2ccc(F)cc2)CC1,8%[10 µM],9,-4%[38.3 µM],?,7.9µM*,-14%[46.1 µM]
Cc1c(Cl)c(-c2n[nH]c(=S)n2-c2ccc(F)cc2)nn1C,12%,?,11µM*,-1%,9%,?
Cc1ccc(-c2nc(NC(=O)c3nn(C)cc3[N+](=O)[O-])sc2C)cc1C,-89%,2,8%[38.3 µM],?,7.9µM*,-8%[46.1 µM]
Cn1nc(C(F)(F)F)c(/C=N/OC(=O)c2ccccc2)c1Sc1ccc(Cl)cc1,-8%,0,44%[38.3 µM],?,14µM*,?
NC(=O)C[n+]1cccc2ccccc21,14%,-9,-15%[38.3 µM],5%,3%,-5%[46.1 µM]
Cc1cc(C)c2c(N)c(C(=O)c3ccccc3)sc2n1,-4%[10 µM],/,/,/,-21%[9.22 µM],4%
O=C(O)COc1ccc(/C=N/NC(=O)COc2nsnc2N2CCOCC2)cc1,8%[10 µM],/,7%,/,10%[9.22 µM],-10%
O=C(CN1C=NS(=O)(=O)c2ccc(C(F)(F)F)cc21)Nc1cccc(C(F)(F)F)c1,/,/,/,-10%[46 µM],/,/
Cc1cccn2c(=O)c3cc(C(=O)NCc4ccco4)c(=N)n(CCOCCO)c3nc12,-86%,-1,4%[38.3 µM],22%,2.8µM*,-26%[46.1 µM]
O=C(CCSCc1ccccc1Cl)N1CCN(c2ccc(F)cc2)CC1,/,/,/,1%[46 µM],/,/
CC1COC2=C1C(=O)C(=O)c1c2ccc2c1CCCC2(C)C (stereo not given),/,/,-8%,-11%,/,/
CC1=N/C(=C\c2ccc3c(c2)OCO3)C(=O)N1c1ccc(C(=O)O)cc1,11%[0.074 µM],/,4%,4%,9%,-25%
[O-][n+]1cccc(CO)c1,-2%,/,/,/,18%,/
O=C(O)c1cc(N(Cc2ccccc2O)Cc2cc(O)ccc2O)ccc1O,-61%,/,-5%,/,/,/
CCCCN(CC)CCCNC(=S)Nc1ccc2nc(N3CCN(C)CC3)cc(C)c2c1,-9%,/,9%,/,28µM*,-1%
COCC(C)n1c(-c2ccc3c(c2)NC(=O)CO3)csc1=Nc1ccc(OC(F)F)cc1 (stereo not given),-14%,15,64%[38.3 µM],?,?,10µM*

# Source: PubChem
